Assay outcomes as filed in PubChem.
HT1080NT lethal – qHTS for induction of synthetic lethality in tumor cells producing 2HG: qHTS for the HT-1080-NT fibrosarcoma cell line; HT-1080-NT fibrosarcoma viability, CellTiter-Glo ATP luminescence, 48 h; Potency, µM (highest dose often 46.1 µM), for the others: at the highest dose activity, negative = less viability, most hits filed as cytotoxic; actives 1.6% (n = 360,000); AID 686970, 2013;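 also: NT is the 2HG producing partner of a matched IDH1 knockdown line; potency is read from the fitted curve at half-maximal effect; 0% = DMSO-treated cells and -100% = media-only wells without cells; nearly all actives have a fitted effect of over 55% in size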
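Viability of the 2HG-overproducing fibrosarcoma line after 48 hours of compound exposure at 37 degrees C was determined by luminescence with CellTiter-Glo, and concentration-effect curves were then fitted and categorized.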
DT40 TDP1 CPT – qHTS for Inhibitors of human tyrosyl-DNA phosphodiesterase 1 (TDP1): qHTS in cells in presence of CPT; chicken DT40 Tdp1-/-;hTDP1 cells + 20 nM CPT, ATP luminescence, 48 h; Potency, µM (top dose mostly 46.2 µM), for the others: at the top dose activity change, negative = growth inhibition, most hits filed as inhibitors; actives 12% (n = 420,000); also: potency is read from the fitted curve at half-maximal effect; nearly all actives have a fitted effect of over 55% in size
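Chicken DT40 Tdp1-/- cells stably complemented with human TDP1 were seeded at 400 cells/well in medium containing 20 nM camptothecin, exposed to pin-transferred compounds, and grown at 37 °C for at least 48 hr. Viability was read as ATP luminescence.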
ELG1 DNA repair – qHTS screen for small molecules that inhibit ELG1-dependent DNA repair in human embryonic kidney (HEK293T) cells expressing luciferase-tagged ELG1. HEK293T ELG1-luciferase reporter, luminescence, 16 h; DNA damage induced by 5-fluorouridine. Potency, µM (highest dose often 46.1 µM), without a hit: top-dose activity change, negative = inhibition, most hits filed as inhibitors. actives 2.3% (n = 330,000); also: potency is read from the fitted curve at half-maximal effect; nearly all actives have a fitted effect of over 55% in size
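Luminescence from the luciferase reporter, measured 30 min after ONE-Glo reagent at room temperature, was the read-out. Beforehand, 2,000 cells per well were exposed for 16 hr at 37 °C to 5-fluorouridine together with compound or vehicle.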
IL1B secr inh – qHTS for Inhibitors of Inflammasome Signaling: IL-1-beta AlphaLISA Primary Screen; THP-1 LPS/ATP IL-1B secretion, AlphaLISA, 16 h; stronger effect = lower value; activity change, % at 57.5 µM; actives 4.7% (n = 360,000); in the data active = activity change below about -50%; inconclusive = mostly about -30% to -49%
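Secreted IL-1B measured by AlphaLISA bead assay after 16 h compound exposure of THP-1 cells; compounds (final up to 57.5 uM) added 1 h before LPS (250 ng/mL) and ATP (1.25 mM) stimulation; lower signal means less secretion.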
HT1080 IDH1KD tx – qHTS for induction of synthetic lethality in tumor cells producing 2HG: qHTS for the HT-1080-IDH1KD cell line; HT-1080 IDH1 knockdown viability, ATP luminescence, 48 h; Potency, µM (top dose mostly 46.1 µM), without a hit: at the highest dose activity, negative = toxicity, actives largely listed as cytotoxic; actives 2% (n = 360,000); AID 686971, 2013;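 also: potency is read from the fitted curve at half-maximal effect; 0% = DMSO wells and -100% = cell-free medium wells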
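Assay cells: HT-1080 with IDH1 knockdown, 750 per well, RPMI/5% FBS. Exposure: 48 h at 37 °C following 2 h pre-incubation. Read: CellTiter-Glo luminescence; fitted concentration-response, curve class assigned.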
TDP1 cell noCPT – qHTS for Inhibitors of human tyrosyl-DNA phosphodiesterase 1 (TDP1): qHTS in cells in absence of CPT; Potency, µM (series often up to 46.2 µM), inactives show at the highest dose activity change, negative = growth inhibition, most hits filed as inhibitors; AID 686978, 2013; actives 15% (n = 420,000); DT40 Tdp1-/- hTDP1 cells, no CPT, ATP luminescence, 48 h; also: potency is read from the fitted curve at half-maximal effect; nearly all actives have a fitted effect of over 55% in size
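DT40 Tdp1-/-;hTDP1 cells, no CPT (DMSO vehicle only), 400 cells/well; compounds pin-transferred; ≥48 hr, 37 °C; CellTiter-Glo 30 min RT dark, luminescence read.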
An asterisk follows results filed as active; ? = inconclusive; . = not tested or not shown; ! = not confirmed by another sample; [ ] = remark or other dose. Most compounds without a hit are left out; they make up all but 19% or so of the library. Unless noted, calls follow the shape of the dose curve; as a rule, active = well fitted curve in the direction sought with a large enough effect; inconclusive = small, poorly fitted or top-dose-only effect, or another doubt; inactive = no such curve, though single readings can be large; an effect the other way counts as inactive or inconclusive. Unless noted, % is scaled to controls: 0 for no effect and ±100 for the full control effect.

SMILES	HT1080NT lethal	DT40 TDP1 CPT	ELG1 DNA repair	IL1B secr inh	HT1080 IDH1KD tx	TDP1 cell noCPT
CC1CC(C)CN(C(=O)c2ccc(NC(=O)c3ccc(=O)[nH]c3)cc2)C1 (stereo not drawn)	-5.9%	0.0%	?	5.8	-3.9%	-22.8%
COc1ccc(-n2ccnc(NCc3cccs3)c2=O)cc1	.	-19.1%	.	.	.	?
O=[N+]([O-])c1ccc(Cl)cc1N1CCCC1	22.8%	-1.8%	-7.5%	0.1	7.2%	1.2%
O=C(NCCN1CCC(n2c(=O)[nH]c3ccccc32)CC1)c1cccc(Cl)c1	-26.1%	16.4µM*	.	?	-27.7%	?
Cc1cccc(C)c1NC(=O)C1c2ccccc2OCC(=O)N1C1CC1 (stereo not drawn)	20.6%	1.6%	.	57.5	7.1%	-24.8%
O=[N+]([O-])c1cc(/C=N/Nc2nc3ccccc3[nH]2)c(O)cc1O	?	4.61µM*	?	61.1	7.31µM*	4.61µM*
CCCc1c(C)nc2ccc(OC)cc2c1SCCC(=O)O	-1.9%	?	-3.8%	30.6	-13.6%	8.2µM*
Cc1cc(C(=O)N/N=C/c2ccc3c(c2)OCO3)c(C)o1	-24.9%	-9.6%	?	-1.5	?	?
COc1ccc2nc(C)cc(N/N=C/c3ccc(F)cc3)c2c1	2.91µM*	1.03µM*	?	-98.6*	4.61µM*	0.92µM*
CCN(CC)C(=O)C1=C(C)N(Cc2ccccc2)C(=O)C(CC(=O)NCCc2ccccn2)C1 (stereo not drawn)	7.4%	-3.3%	.	8.2	6.3%	-11.6%
CCCCCCSc1ccc(-c2nc3cc(C)ccn3c2NC2CCCCC2)cc1	-0.4%	18.4µM*	8.6%	-70.0*!	0.3%	11.6µM*
O=C(Nc1ccc2nn(-c3ccccc3)nc2c1)c1cc2ccccc2o1	.	?	.	.	.	14.6µM*
O=C(/C=C/c1cccs1)c1cc(Br)ccc1OC(=O)N1CCOCC1	20.6µM*	?	16.4µM*	-97.9*	?	?
COc1ccc(CN2CCN(c3ncccn3)CC2)c(C)c1C	-14.8%	-29.1%	?	19.7	-1.5%	?
O=C(c1ccncc1)N1N=C(C2CC2)CC1(O)C(F)(F)F (stereo not drawn)	3.4%	3.66µM*	-6.9%	4.6	11.7%	5.17µM*
CCN(CC)S(=O)(=O)c1cc(-c2nnc(Nc3ccc(OC)c(C(N)=O)c3)c3ccccc23)ccc1C	.	18.4µM*	.	.	.	?
COC(=O)c1cc(NC(=O)c2cc(-c3ccc(Cl)cc3)oc2C(F)(F)F)ccc1N1CCOCC1	?	?	-28.6%	?	?	18.4µM*
CCOc1ccc(NC(=O)C2CCN(S(=O)(=O)c3c(C)noc3/C=C/c3c(C)cc(C)cc3C)CC2)cc1	.	9.2µM*	.	.	.	6.51µM*
COc1ccc(C2/C=C\CN(C(=O)C3CCCC3)[C@H](Cc3ccccc3)C(=O)N2Cc2ccc(F)cc2)cc1 (stereo partly drawn)	-17.0%	23.1µM*	-23.7%	-22.1	-22.0%	?
Cc1cccc(NC(=O)CNC(=O)[C@H]2O[C@@H](n3ccc(N)nc3=O)[C@H](O)[C@@H]2O)c1C	25.0%	-10.3%	.	1.9	21.2%	16.6%
CC(=O)c1cc2c(cc1N/C(=N/S(=O)(=O)c1ccc(C)cc1)c1ccccc1)OCO2	12.4%	23.1µM*!	?	-15.2	6.9%	?
O=C(c1cc(-c2ccncc2)nc2ccc(Br)cc12)N1CCN(c2ccccn2)CC1	-3.3%	?	.	-0.7	0.5%[9.24 µM]	11.6µM*
Cc1nn(-c2ccc(C(=O)O)cc2)c(C)c1Cl	-1.2%	-10.9%	?	-6.5	1.8%	-25.5%
COc1ccc(-c2n[nH]c(=S)n2-c2ccc(Br)cc2)cc1OC	-4.2%	7.2%	-10.1%	15.1	5.4%	2.2%
O=[N+]([O-])c1ccc(Cl)c(/C=N/NC(=S)Nc2ccccc2)c1	?	11.2µM*	?	46.2	4.47µM*	10µM*
SMILES	HT1080NT lethal	DT40 TDP1 CPT	ELG1 DNA repair	IL1B secr inh	HT1080 IDH1KD tx	TDP1 cell noCPT
O=C(NCC1COc2ccccc2O1)c1cccc(S(=O)(=O)N2CCCCC2)c1 (stereo not drawn)	-8.6%	?	?	11.8	-0.5%	?
C=CCn1c(=O)c2c(C)c(C)sc2n2c(Nc3ccccc3)nnc12	?	23.1µM*	?	-17.6	?	23.1µM*
CC(C)(C)OC(=O)C[C@@H]1C/C=C\C[C@H](CC(=O)N[C@H](CO)Cc2ccccc2)C(=O)N[C@H](C(C)(C)C)COC1=O	4.4%	?	-14.1%	-2.6	0.2%	?
Cc1ccc(C)c(CN2C(=O)c3ccccc3S(=O)c3ccc(C(=O)N4CCN(c5ccccn5)CC4)cc32)c1 (stereo not drawn)	?	?	?	-24.0	-11.8%	16.4µM*
CC(=O)Nc1ccc(NC(=O)C2CC(=O)N(C(C)C)C2)cc1 (stereo not drawn)	17.7%	17.6%	-10.5%	15.8	22.2%	1.1%
CC1CCC2(CC1)NC(=O)N(NC(=O)CCc1c[nH]c3ccccc13)C2=O (stereo not drawn)	-6.3%	-17.1%	4.1%	1.2	-7.0%	-20.0%
O=S(=O)(c1ccccc1)c1nc(-c2cccs2)oc1SCc1ccccc1F	.	?	.	.	.	-27.5%
CC(CC(=O)Nc1cccc(Cl)c1)c1ccccc1 (stereo not drawn)	-5.0%	?	-8.8%	-72.1*	-1.5%	?
CCOC(=O)c1c(NC(=O)CSc2nnnn2C)sc(C)c1-c1ccc(C)cc1	?	?	11.2%	?	8.91µM*	16.4µM*
CC(C)(C)Cc1c(-c2cccc(Cl)c2)nc2ccc(Cl)cn12	12.8%	?	.	-20.4	2.8%	?
CCOc1ccc(S(=O)(=O)N2CCN(C(=O)Cc3ccc(S(=O)(=O)N4CCOCC4)s3)CC2)cc1	-7.8%	?	-12.8%	-13.4	0.1%	23.1µM*
O=C(O)CNC(=O)c1ccccc1I	.	-8.9%	.	.	.	0.6%
OC[C@@H]1CN(Cc2ccc(F)cc2)C[C@H](n2cnc3c(N4CCOCC4)ncnc32)O1	9.9%	-6.2%	.	20.3	9.6%	-0.8%
Cc1ccccc1CNC(=O)C(=O)NCCC1CCCCN1S(=O)(=O)c1ccccc1 (stereo not drawn)	0.7%	16.4µM*	-27.1%	-3.9	-4.4%	18.4µM*
Cc1cc(NC(=O)c2cc3n(n2)C(C(F)(F)F)CC(c2ccc(Cl)c(Cl)c2)N3)no1 (stereo not drawn)	-10.7%	?	-14.1%	7.6	-19.3%	20.6µM*
